# Experimental data from PubChem BioAssay (NCATS).
# A number with no mark means an inactive call. Results filed as inconclusive are left out. Where a call stands in place of a potency, no number is given. The source made the active and inactive calls. Unless noted, calls come from the whole dose curve; as a rule, active = well fitted curve in the direction sought with a large enough effect; inconclusive = small, poorly fitted or top-dose-only effect, or another doubt; inactive = no such curve, though single readings can be large; an effect the other way counts as inactive or inconclusive.
# Experiments:
# [1] = target: Tyrosine-protein kinase Yes (Homo sapiens) (UniProt P07947); test: qHTS for small molecule inhibitors of Yes1 kinase: Primary Screen (AID 686947); note: nearly all actives have a fitted effect of over 60% in size; note: potency is the fitted concentration of half-maximal effect
# Method in brief: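 In this qHTS format, inhibition is expressed relative to DMSO controls with enzyme (maximum) and without enzyme (minimum). The 60 min room-temperature reaction uses 0.1 mM ATP, with ADP detected by luminescence.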
# [2] = qHTS for small molecule inhibitors of Yes1 kinase: Counter Assay (AID 686950);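 note: no kinase present so only ADP-Glo detection of a fixed ADP amount is tested; luminescence from ADP-Glo reporting ADP in a fixed ATP and ADP mixture; series mostly up to about 77 µM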
# Method in brief: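 No kinase present; 0.08 mM ATP + 0.02 mM ADP in 50 mM Tris pH 7.5, 10 mM MgCl2, 150 mM NaCl, 1 mM DTT; 20 min compound preincubation, 60 min RT, ADP-Glo luminescence, normalized to ATP/ADP (max) and ATP-only (min).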
# [3] = qHTS assay for small molecule activators of the nuclear factor-kappa B (NF-kB) signaling pathway (AID 651749; active = well fitted activation curve with a large enough effect in the signal ratio; the % refers to the signal ratio; note: series mostly up to about 77 µM); settings: NF-kB-bla ME-180 cells, beta-lactamase FRET ratio, 16 h; active compounds read high
# Method in brief: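 NF-kB-bla ME-180 cells, 2,000/well; 23 nL compound or DMSO pinned; 16 hr, 37C/5% CO2; beta-lactamase FRET read-out.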
# [4] = qHTS for compounds that reverse cellular toxicity of Amyloid beta (A-beta) peptide in yeast: LOPAC Validation Assay (AID 720559)
# Method in brief: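 Here, A-beta-toxic yeast grow with test compounds at 30 C for 48 hr before optical density at 600 nm is recorded; data are normalized against DMSO and the FeCl3-clioquinol control.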
# [5] = target: Peroxisome proliferator-activated receptor alpha (Homo sapiens) (UniProt Q07869); test: qHTS assay for small molecule agonists of the peroxisome proliferator-activated receptor alpha (PPARalpha) signaling pathway (AID 651778); settings: PathHunter PPARalpha complementation, chemiluminescence, 6 h; active compounds read high
# Method in brief: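 Enzyme-fragment complementation assay in which ligand-bound PPARalpha translocates and forms an active enzyme that generates chemiluminescence. Cells were plated overnight, exposed to compound for 6 hr at 37 C, and then given detection reagent for 60 min at room temperature.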
# [6] = qHTS assay for small molecule disruptors of the mitochondrial membrane potential - 1 hr assay (AID 651754; calls by dose curve; note: nearly all actives have a fitted effect of over 35% in size)
# Method in brief: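 In this qHTS format, a 1 hr compound treatment of HepG2 cells precedes Mito-MPS staining, and membrane potential is judged from aggregate (red) against monomer (green) fluorescence intensity.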
# [7] = qHTS assay for small molecule disruptors of the mitochondrial membrane potential - 5 hr assay (AID 651755; calls by dose curve; note: nearly all actives have a fitted effect of over 40% in size)
# Method in brief: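 Read-out: ratiometric Mito-MPS fluorescence, green monomer (ex 490/em 535) vs red mitochondrial aggregate (ex 540/em 590). HepG2 cells treated 5 hr at 37C before 30 min dye loading.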
# [8] = qHTS assay to identify small molecules that stimulate interleukin-8 (IL-8) secretion (AID 651758; active = well fitted activation curve with a large enough effect in the signal ratio; the % refers to the signal ratio)
# Method in brief: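 Compounds are added to THP-1 cells (2000 per well) and left 16 hrs at 37 C. A labeled anti-IL-8 antibody pair is then added, and IL-8 secretion is measured by time-resolved FRET after 1-3 hrs at room temperature.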
# [9] = target: Nuclear receptor ROR-gamma (Homo sapiens) (UniProt P51449); test: qHTS assay for small molecule antagonists of the retinoid-related orphan receptor gamma (ROR-gamma) signaling pathway (AID 651802);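 note: CHO cells with doxycycline-induced ROR-gamma expression; luciferase reporter luminescence driven by ROR response element; series mostly up to about 92 µM; nearly all actives have a fitted effect of over 60% in size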
# Method in brief: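 Doxycycline-induced reporter activity in engineered CHO cells (TET-inducible ROR, RORE-LUC) was measured by luminescence after 16hr compound exposure at 37C.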
# Sequence of Tyrosine-protein kinase Yes (Homo sapiens) (P07947 whole entry, looked up): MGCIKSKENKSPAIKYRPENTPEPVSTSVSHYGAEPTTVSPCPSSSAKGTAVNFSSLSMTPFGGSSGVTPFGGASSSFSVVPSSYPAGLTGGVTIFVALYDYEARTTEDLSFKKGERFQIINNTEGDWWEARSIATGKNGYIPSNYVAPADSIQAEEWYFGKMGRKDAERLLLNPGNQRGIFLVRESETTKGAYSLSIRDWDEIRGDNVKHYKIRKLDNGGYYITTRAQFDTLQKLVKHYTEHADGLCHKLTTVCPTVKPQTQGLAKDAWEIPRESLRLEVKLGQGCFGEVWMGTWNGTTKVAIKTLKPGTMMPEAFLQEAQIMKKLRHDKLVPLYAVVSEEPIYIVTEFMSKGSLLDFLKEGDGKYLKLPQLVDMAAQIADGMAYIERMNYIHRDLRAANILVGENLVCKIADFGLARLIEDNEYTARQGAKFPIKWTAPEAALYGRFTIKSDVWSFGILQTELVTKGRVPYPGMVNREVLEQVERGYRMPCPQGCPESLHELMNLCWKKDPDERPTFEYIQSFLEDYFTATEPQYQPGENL
# Sequence of Peroxisome proliferator-activated receptor alpha (Homo sapiens) (Q07869 whole entry, looked up, the tested form may be a part): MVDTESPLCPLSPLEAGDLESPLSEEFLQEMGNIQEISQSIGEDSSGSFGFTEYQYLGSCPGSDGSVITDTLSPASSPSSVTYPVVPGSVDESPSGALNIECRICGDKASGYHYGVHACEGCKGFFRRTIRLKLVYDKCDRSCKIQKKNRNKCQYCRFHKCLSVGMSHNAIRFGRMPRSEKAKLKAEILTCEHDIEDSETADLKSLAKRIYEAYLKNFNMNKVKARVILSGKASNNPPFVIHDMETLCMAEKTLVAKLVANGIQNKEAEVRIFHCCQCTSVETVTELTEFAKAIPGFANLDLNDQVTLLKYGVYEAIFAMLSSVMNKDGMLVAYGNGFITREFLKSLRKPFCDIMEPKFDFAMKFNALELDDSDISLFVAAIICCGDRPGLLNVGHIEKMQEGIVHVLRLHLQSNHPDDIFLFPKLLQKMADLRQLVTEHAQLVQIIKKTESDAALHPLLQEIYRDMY
# Sequence of Nuclear receptor ROR-gamma (Homo sapiens) (P51449 whole entry, looked up): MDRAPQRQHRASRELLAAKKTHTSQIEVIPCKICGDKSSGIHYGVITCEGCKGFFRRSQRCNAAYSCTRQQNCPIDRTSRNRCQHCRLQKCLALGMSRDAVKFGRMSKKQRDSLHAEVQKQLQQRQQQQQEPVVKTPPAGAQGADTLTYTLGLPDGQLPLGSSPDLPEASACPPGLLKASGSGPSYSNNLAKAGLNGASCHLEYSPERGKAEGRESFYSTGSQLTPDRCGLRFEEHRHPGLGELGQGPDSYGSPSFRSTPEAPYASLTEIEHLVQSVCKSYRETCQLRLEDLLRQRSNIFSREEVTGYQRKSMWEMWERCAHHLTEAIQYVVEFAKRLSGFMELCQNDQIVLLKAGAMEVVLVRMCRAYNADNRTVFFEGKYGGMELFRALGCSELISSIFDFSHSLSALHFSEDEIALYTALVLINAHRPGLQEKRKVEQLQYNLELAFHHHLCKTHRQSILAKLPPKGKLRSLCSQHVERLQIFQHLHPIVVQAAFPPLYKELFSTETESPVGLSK
smiles,measurement,setting,value
CC[C@H](Nc1ncnc2nc[nH]c12)c1nc2cccc(F)c2c(=O)n1-c1ccccc1,Potency,[1],inactive
same,outcome,[2],inactive
CCN(CCCO)CCCOc1ccc2c(Nc3cc(CC(=O)Nc4cccc(F)c4)[nH]n3)ncnc2c1,Potency,[1],0.387 µM (active)
same,outcome,[2],inactive
Cn1c(=O)c(F)c(Nc2ccc(I)cc2F)c2c(=O)n(C[C@@H](O)CO)cnc21,Potency,[1],inactive
same,outcome,[2],inactive
CC(C)(Sc1ccc(CCN(CCCCC2CCCCC2)C(=O)NC2CCCCC2)cc1)C(=O)O,activation,[3],7.6%
same,outcome,[2],inactive
same,outcome,[4],inactive
CNC[C@H](O)c1cccc(O)c1,activation,[3],-0.433%
same,max response,[5],-0.749%
same,outcome,[4],inactive
NS(=O)(=O)c1cc2c(cc1Cl)NC=NS2(=O)=O,activation,[3],-0.0978%
same,outcome,[6],inactive
same,outcome,[7],inactive
same,outcome,[8],inactive
same,max response,[5],-1.54%
same,outcome,[9],inactive
same,outcome,[4],inactive
Cc1cc(-c2ccc(CC(=O)Nc3ccc(-c4cccnc4)cc3)cc2)ccn1,Potency,[1],inactive
same,outcome,[2],inactive
COc1ccc(COc2cc3oc(=O)c4cc(C(C)O)ccc4c3cc2OC)cc1 (centres undefined),Potency,[1],inactive
same,outcome,[2],inactive
COc1c(Cl)cc2c([nH]c3cnccc32)c1NC(=O)c1cccnc1C,Potency,[1],inactive
same,outcome,[2],inactive
c1ccc(-c2nn3c(c2-c2ccnc4cc(OCCN5CCOCC5)ccc24)CCC3)nc1,Potency,[1],8.67 µM (active)
same,outcome,[2],inactive
C[C@]12CCC(=O)C=C1CC[C@@H]1[C@@H]2[C@@H](O)C[C@@]2(C)[C@H]1CC[C@]2(O)C(=O)CO,activation,[3],-2.01%
same,max response,[5],-0.295%
same,Potency,[1],inactive
same,outcome,[2],inactive
same,outcome,[4],inactive
Cc1ccc2c(c1)C(=O)[C@@]1(O)CCN(c3ccccc3)C1=N2,Potency,[1],inactive
same,outcome,[2],inactive
